Test systems include NCI-H23 lung; NCI-H226 lung; NCI-H322M lung; HOP-62 NSCLC; NCI-H460 lung; HOP-92 NSCLC; NCI-H522 lung; A549/ATCC NSCLC; 786-0 renal; COLO 205 colon; DU-145 prostate; K-562 leukemia; MALME-3M melanoma; MDA-MB-231 breast; RXF 393 renal; SF-268 CNS; SF-295 CNS; SF-539 CNS; UACC-257 melanoma; M14 melanoma.
What all share (test): NCI-60 one-dose screen, 48 h (100 = growth as untreated, 0 = no growth, -100 = all killed)
Holding throughout (settings): 10 µM unless noted

This is part of a sample that, as a whole, favours compounds with a hit. Of some 83,000 tested, about 20% had one in any assay.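 Cells were grown in 96-well plates and exposed to the test compound at a single concentration for 48 hours; results are reported as percent growth, with values below 10 considered active.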 Unmarked numbers belong to inactive results. Active and inactive are the calls of the source.

For `c1ccc(CNCCN(CCNCc2ccccn2)Cc2ccc3ccccc3c2)nc1`, the growth is 21.5% in the experiment on NCI-H23 lung; -17.9% (active) with NCI-H226 lung; 12.2% with NCI-H322M lung; -17.4% (active) in the experiment on HOP-62 NSCLC; -7.2% (active) with NCI-H460 lung; -7.66% (active) in the experiment with HOP-92 NSCLC. The growth was 14.1% in the experiment on NCI-H522 lung; -14.5% (active) in the experiment on A549/ATCC NSCLC; -46.4% (active) with 786-0 renal; -5.97% (active) with COLO 205 colon; 13.7% in the experiment with DU-145 prostate; -0.99% (active) with K-562 leukemia. The growth in the experiment with MALME-3M melanoma is 24.6%; in the experiment on MDA-MB-231 breast, 4.02% (active); in the experiment with RXF 393 renal, 45.1%; in the experiment with SF-268 CNS, 19%; with SF-295 CNS, -35.6% (active); in the experiment on SF-539 CNS it was -34.8% (active). Besides, the growth with UACC-257 melanoma was 31.7%; in the experiment with M14 melanoma it was -49.4% (active).

For the molecule `COc1cc(C(=O)NNC(=O)c2ccccc2O)cc(OC)c1OC`, the growth in the experiment on NCI-H23 lung is 101%; with NCI-H226 lung, 96.8%; in the experiment with NCI-H322M lung it was 93.5%; in the experiment with HOP-62 NSCLC, 99.7%; in the experiment with NCI-H460 lung, 102%; in the experiment on HOP-92 NSCLC it was 83%. For the same molecule, the growth was 61.9% in the experiment on NCI-H522 lung; 82.9% in the experiment on A549/ATCC NSCLC; 97.6% in the experiment with 786-0 renal; 94.3% with COLO 205 colon; 104% in the experiment with DU-145 prostate; 95.7% in the experiment on K-562 leukemia. The growth in the experiment on MALME-3M melanoma is 103%; in the experiment with MDA-MB-231 breast, 87.5%; in the experiment on RXF 393 renal it was 99%; in the experiment with SF-268 CNS, 98.1%; in the experiment on SF-295 CNS, 98.2%; in the experiment with SF-539 CNS, 98.5%. The growth is 72.4% with UACC-257 melanoma and 109% with M14 melanoma.

Turning to `O=C(O)c1ccc(-n2cc(/C=N/Nc3ccc(F)cc3)c(-c3cccc(C(F)(F)F)c3)n2)cc1`, the growth in the experiment with NCI-H23 lung was 81%; in the experiment on NCI-H226 lung it was 92.5%; with NCI-H322M lung it was 76.5%; with HOP-62 NSCLC, 96.1%; in the experiment on NCI-H460 lung, 81.6%; with HOP-92 NSCLC it was 95.9%. For the same molecule, the growth was 36.3% with NCI-H522 lung; 65.7% in the experiment on A549/ATCC NSCLC; 79.9% in the experiment with 786-0 renal; 105% in the experiment on COLO 205 colon; 81.6% in the experiment on DU-145 prostate; 11.1% in the experiment with K-562 leukemia. Also, the growth with MALME-3M melanoma was 88.2%; in the experiment on MDA-MB-231 breast, 87.8%; in the experiment on RXF 393 renal it was 101%; in the experiment on SF-268 CNS it was 67%; in the experiment on SF-295 CNS, 54%; with SF-539 CNS, 75.6%. Besides, the growth with UACC-257 melanoma was 91.2%; with M14 melanoma, 51.3%.

For the molecule `C=CCOc1ccc(/C(Cl)=N/N=C(\Cl)c2cc(OC)c(OC)c(OC)c2)cc1`, the growth in the experiment on NCI-H23 lung was 64.9%; in the experiment with NCI-H226 lung, 81.8%; in the experiment on NCI-H322M lung, 97.4%; with HOP-62 NSCLC, 79.7%; with NCI-H460 lung it was 48%; with HOP-92 NSCLC, 65.1%. In addition, the growth in the experiment with NCI-H522 lung was 37.9%; in the experiment with A549/ATCC NSCLC, 59.5%; in the experiment with 786-0 renal it was 98.1%; in the experiment on COLO 205 colon it was 72.2%; with DU-145 prostate, 70%; with K-562 leukemia it was 69.4%. Moreover, the growth with MALME-3M melanoma was 90.9%; in the experiment with MDA-MB-231 breast, 82.4%; with RXF 393 renal, 58.7%; in the experiment on SF-268 CNS, 85.5%; in the experiment on SF-295 CNS it was 87.9%; with SF-539 CNS, 88.8%. The growth in the experiment on UACC-257 melanoma was 53.3%; with M14 melanoma, 73.4%.

For `Cc1c(Cl)ccc2c(C(=O)Cl)cc(-c3ccccc3)nc12`, the growth is 98.8% in the experiment on NCI-H23 lung; 90.8% with NCI-H226 lung; 103% with NCI-H322M lung; 85.4% in the experiment on HOP-62 NSCLC; 98.2% with NCI-H460 lung; 93.5% with HOP-92 NSCLC. For the same molecule, the growth was 95.1% in the experiment with NCI-H522 lung; 92.9% in the experiment with A549/ATCC NSCLC; 97.1% with 786-0 renal; 111% in the experiment with COLO 205 colon; 101% with DU-145 prostate; 97.1% with K-562 leukemia. Further, the growth in the experiment with MALME-3M melanoma was 104%; with MDA-MB-231 breast it was 97%; with RXF 393 renal, 110%; in the experiment on SF-268 CNS, 102%; with SF-295 CNS it was 94.7%; with SF-539 CNS it was 100%. The results for the growth in the experiment on UACC-257 melanoma and in the experiment on M14 melanoma were 87.9% and 98.1%, respectively.

For `O=C1COc2ccccc2C(=O)N1CCCCN1CCCCC1`, the growth in the experiment on NCI-H23 lung is 94%; in the experiment on NCI-H226 lung, 93%; with NCI-H322M lung, 104%; in the experiment on HOP-62 NSCLC, 78.2%; in the experiment on NCI-H460 lung, 104%; in the experiment on HOP-92 NSCLC it was 61.5%. In addition, the growth with NCI-H522 lung is 71.5%; with A549/ATCC NSCLC, 96.4%; with 786-0 renal, 82.4%; with COLO 205 colon, 87.6%; in the experiment with DU-145 prostate it was 93.7%; in the experiment with K-562 leukemia it was 50%. Besides, the growth with MALME-3M melanoma is 93.8%; in the experiment with MDA-MB-231 breast, 109%; with RXF 393 renal it was 118%; in the experiment with SF-268 CNS, 100%; in the experiment on SF-295 CNS, 93.9%; in the experiment with SF-539 CNS, 102%. Also, the growth was 102% with UACC-257 melanoma and 91.9% in the experiment on M14 melanoma.

Regarding `O=C(Nc1ccc(-n2cc(-c3ccncc3)c(-c3ccc(O)c(Cl)c3)n2)cc1)Nc1ccc(Cl)c(C(F)(F)F)c1`, the growth in the experiment on NCI-H23 lung was 16.2%; in the experiment on NCI-H226 lung it was 50.2%; in the experiment on NCI-H322M lung, 27.3%; in the experiment with HOP-62 NSCLC it was 28.3%; in the experiment on NCI-H460 lung, -1.85% (active); in the experiment with HOP-92 NSCLC it was -22.9% (active). For the same molecule, the growth with NCI-H522 lung is 9.38% (active); in the experiment on A549/ATCC NSCLC, 16.7%; in the experiment with 786-0 renal, -31.5% (active); in the experiment with COLO 205 colon, 41.3%; in the experiment on DU-145 prostate, 29.5%; in the experiment with K-562 leukemia, 17.1%. In addition, the growth is 13.3% in the experiment on MALME-3M melanoma; -39.7% (active) in the experiment on MDA-MB-231 breast; -74.4% (active) in the experiment with RXF 393 renal; 18.4% in the experiment with SF-268 CNS; -10.3% (active) with SF-295 CNS; 13.7% in the experiment with SF-539 CNS. In addition, the growth in the experiment with UACC-257 melanoma is 47.5%; with M14 melanoma, 7.1% (active).
